Source: PubChem BioAssay (NCATS)
“And” between values parts separate entries of the source, which are not always exact repeats. Equal values may be shown once. Records with an inconclusive call do not appear. The source made the active and inactive calls. Unless noted, calls come from the whole dose curve; as a rule, active = well fitted curve in either direction with a large enough effect (not every such curve was filed as active); inconclusive = small, poorly fitted or top-dose-only effect, or another doubt; inactive = flat fitted curve, though single readings scatter.

Legend:
[1] = AP1 Signaling Pathway (AID 357); details: ME-180 AP-1-bla reporter, EGF-induced, beta-lactamase ratio, 5 h; at 7.69 µM (top of the series) unless noted; note: % is set by controls: 0 for no effect and ±100 for the full control effect
In short: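 AP-1-bla ME-180 cells with beta-lactamase reporter under AP-1 response element, stimulated with EC50 EGF; compounds titrated, 5 hours at 37 degrees Celsius. CCF4 read at 460/530 nm ratio; positive and negative modulators judged by AC50.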

[2] = NFAT Signaling Pathway (AID 444); details: Jurkat NFAT-bla M1, carbachol, beta-lactamase ratio, 5 h; at 7.69 µM (top of the series) unless noted;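 note: carbachol stimulus at about its EC50 of 1 µM final; % is set by controls: 0 for no effect and ±100 for the full control effect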
In short: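 Read-out: CCF4 FRET ratio (460 nm/530 nm) after 1 h RT dye loading, used for %activity and AC50 from titration series. Cells: Jurkat NFAT-β-lactamase/M1 line, treated with compound plus 1 uM carbachol for 5 h, 37 °C.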

[3] = Stat Signaling Pathway (AID 446); details: ME-180 SIE beta-lactamase reporter, IL-6 stimulated, 5 h; at 7.69 µM (top of the series) unless noted;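 note: ME-180 cervical cancer cells given 40 pM IL-6 alongside compound; SIE-controlled beta-lactamase reporter measured as 460/530 nm FRET emission ratio; % is set by controls: 0 for no effect and ±100 for the full control effect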
In short: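 Screening format detects activators and inhibitors alike: ME-180 SIE-bla cells stimulated at 40 pM IL-6 for 5 hrs with compound, then dual-emission beta-lactamase read at 405 nm excitation.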

[4] = target: Mitogen-activated protein kinase 10 (Mus musculus) (UniProt Q61831); assay: JNK3 AlphaScreen Assay (AID 530);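 note: kinase came from lysate of stimulated human HepG2 cells; signal reports phosphorylation of biotinylated GST-cJun 1-79 at Ser73 with 10 µM ATP; % is set by controls: 0 for no effect and ±100 for the full control effect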
In short: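 Room-temperature AlphaScreen kinase assay; pre-activated HepG2 lysate as JNK3 source, biotin-GST-cJun(1-79) substrate, 10 uM ATP, compound 15 min preincubation.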

[5] = target: 3',5'-cyclic-AMP phosphodiesterase 4B (Homo sapiens) (UniProt Q07343); assay: qHTS Assay for Inhibitors of PDE-IV (AID 607; active = well fitted activation curve with a large enough effect in the main read-out, with a control signal flat, not every such curve was filed as active; note: % of control where 0% means no effect)
In short: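 The readout is membrane depolarisation from a cAMP-sensing CNG channel, detected with a potential dye at ex 535/em 590. Cells were HEK293-derived (endogenous PDE-IV) at 1000 cells/well, titrated up to 22.9 uM final.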

[6] = qHTS Assay for Lipid Storage Modulators (AID 1519; calls by dose curve); details: Drosophila S3 cells, BODIPY lipid droplet/cell ratio, laser cytometry, cells loaded with oleic acid
In short: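 Cells seeded at 5,000 per well were treated with compounds over a concentration series and loaded with oleic acid (400 uM, as added). Lipid droplet fluorescence (488 nm excitation, 500-530 nm channel) was read by laser-scanning cytometry and normalized to 20 uM Triacsin C.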

[7] = target: Glucocorticoid receptor (Homo sapiens) (UniProt P04150); assay: GR-GFP Redistribution (AID 450;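 active = compounds whose dose series gives a full or clear partial fitted curve of increased nuclear translocation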; note: potency is the fitted concentration of half-maximal effect); details: U2OS GR-GFP nuclear translocation, laser cytometry, 2 h
[8] = target: Glucocorticoid receptor (Homo sapiens) (UniProt P04150); assay: GR-EFC Redistribution (AID 451; calls by dose curve; note: potency is the fitted concentration of half-maximal effect); details: CHO-K1 GR-EFC translocation, beta-gal luminescence, 2 h
In short: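 Translocation of GR-ED fusion to nuclear EA restores b-gal, read by luminescence after 1 h room-temperature detection. Engineered CHO-K1 biosensor cells, 1,000/well, exposed 2 h at 37 C to titrations up to 46 uM final.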

[9] = target: ATP-dependent 6-phosphofructokinase (Trypanosoma brucei brucei) (UniProt O15648); assay: qHTS Assay to Find Inhibitors of T. brucei phosphofructokinase: hit validation (AID 492961; active = well fitted curve in the direction sought with a large enough effect; an effect the other way counts as inactive or inconclusive)
In short: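 In this biochemical qHTS validation, titrated compounds were tested against 1.25 nM PFK with 0.1 mM ATP and 0.5 mM F6P. Percent activity came from controls lacking or containing enzyme.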

[10] = target: Luciferin 4-monooxygenase (Photinus pyralis) (UniProt P08659); assay: Biochemical firefly luciferase enzyme assay for NPC (AID 624030; active = well fitted curve in the direction sought with a large enough effect; an effect the other way counts as inactive or inconclusive;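 note: purified P. pyralis luciferase at 10 nM with luciferin and ATP substrate; 0% = DMSO and -100% = full luciferase inhibition by PTC124 control; nearly all actives have a fitted effect of over 70% in size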)
In short: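 Direct inhibition of firefly luciferase enzyme (10 nM final, 50 mM Tris Acetate) assessed by luminescence within 5 minutes. Percent activity scaled between DMSO and PTC124 positive control, with concentration-effect curves classified by fit quality and response.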

[11] = qHTS profiling for inhibitors of Plasmodium falciparum proliferation (AID 504749; active = well fitted curve in the direction sought with a large enough effect; an effect the other way counts as inactive or inconclusive;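 note: 0% = DMSO vehicle and full inhibition = artemisinin control; nearly all actives have a fitted effect of over 60% in size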); details: P. falciparum in erythrocytes, SYBR Green DNA, 72 h
In short: (§1)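 Three-day growth assay of blood-stage parasites in erythrocytes (0.3% parasitemia, 2.5% hematocrit) at 37 C, 5% CO2, quantified by SYBR Green DNA staining after overnight detergent lysis.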

AS120 = assay: as above; details: P. falciparum in erythrocytes, SYBR Green DNA, 72 h; series mostly up to 28.7 µM
In short: as §1

CP238 = assay: as above; details: P. falciparum in erythrocytes, SYBR Green DNA, 72 h; series mostly up to 12.8 µM
In short: as §1

CP250 = assay: as above; details: P. falciparum in erythrocytes, SYBR Green DNA, 72 h; series mostly up to 12.8 µM
In short: as §1

CP262 = assay: as above; details: P. falciparum in erythrocytes, SYBR Green DNA, 72 h; series mostly up to 12.8 µM
In short: as §1

CP265 = assay: as above; details: P. falciparum in erythrocytes, SYBR Green DNA, 72 h; series mostly up to 12.8 µM
In short: as §1

FAB9 = assay: as above; details: P. falciparum in erythrocytes, SYBR Green DNA, 72 h; series mostly up to 12.8 µM
In short: as §1

[12] = target: Cytochrome P450 1A2 (Homo sapiens) (UniProt P05177); assay: p450-cyp1a2 (AID 410; calls by dose curve; note: potency is the fitted concentration of half-maximal effect;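 for activity change, negative = inhibition: -100% = full effect of reference inhibitor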)
In short: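 Inhibition was calculated relative to 57 uM furafylline (full inhibition). The reaction used human CYP1A2 at 20nM with Luciferin-ME at its Km, 100uM, driven by an NADPH-regenerating system for 60 min at room temperature.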

[13] = target: alpha-glucosidase (Oryza sativa, rice) (UniProt Q653V4); assay: Counterscreen for Glucocerebrosidase Inhibitors: qHTS Assay for Rice alpha-Glucosidase at pH 5.0 (AID 997; active = well fitted curve in the direction sought with a large enough effect; an effect the other way counts as inactive or inconclusive;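 note: 0% = full activity with enzyme and -100% = basal without enzyme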)
In short: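 Rice alpha-glucosidase (4 nM final) with 400 uM 4-methylumbelliferyl-alpha-D-glucopyranoside in citrate buffer pH 5.0, 20 min at room temperature, stopped at pH 10; fluorescence 365/440 nm, compounds 0.7 nM–77 uM, AC50 from Hill fits.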

[14] = target: Ubiquitin carboxyl-terminal hydrolase 1 (Homo sapiens) (UniProt O94782); assay: Inhibitors of USP1/UAF1: Pilot qHTS (AID 504865; active = well fitted curve in the direction sought with a large enough effect; an effect the other way counts as inactive or inconclusive;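 note: rhodamine fluorescence freed from ubiquitin-rhodamine substrate followed over time; top concentration of the series differs between compounds; % is set by controls: 0 for no effect and ±100 for the full control effect; nearly all actives have a fitted effect of over 35% in size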)
In short: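 Deubiquitinase activity followed as kinetic rhodamine fluorescence release from 150 nM Ub-Rho. 1 nM USP1/UAF1 with compound, after 15 min room-temperature preincubation, in HEPES pH 7.8 buffer containing TCEP, EDTA, BSA and Tween-20.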

[15] = measured here: cell count channel max response
[16] = measured here: lipid channel max response

Chain of 3',5'-cyclic-AMP phosphodiesterase 4B (Homo sapiens) (Q07343 whole entry, looked up): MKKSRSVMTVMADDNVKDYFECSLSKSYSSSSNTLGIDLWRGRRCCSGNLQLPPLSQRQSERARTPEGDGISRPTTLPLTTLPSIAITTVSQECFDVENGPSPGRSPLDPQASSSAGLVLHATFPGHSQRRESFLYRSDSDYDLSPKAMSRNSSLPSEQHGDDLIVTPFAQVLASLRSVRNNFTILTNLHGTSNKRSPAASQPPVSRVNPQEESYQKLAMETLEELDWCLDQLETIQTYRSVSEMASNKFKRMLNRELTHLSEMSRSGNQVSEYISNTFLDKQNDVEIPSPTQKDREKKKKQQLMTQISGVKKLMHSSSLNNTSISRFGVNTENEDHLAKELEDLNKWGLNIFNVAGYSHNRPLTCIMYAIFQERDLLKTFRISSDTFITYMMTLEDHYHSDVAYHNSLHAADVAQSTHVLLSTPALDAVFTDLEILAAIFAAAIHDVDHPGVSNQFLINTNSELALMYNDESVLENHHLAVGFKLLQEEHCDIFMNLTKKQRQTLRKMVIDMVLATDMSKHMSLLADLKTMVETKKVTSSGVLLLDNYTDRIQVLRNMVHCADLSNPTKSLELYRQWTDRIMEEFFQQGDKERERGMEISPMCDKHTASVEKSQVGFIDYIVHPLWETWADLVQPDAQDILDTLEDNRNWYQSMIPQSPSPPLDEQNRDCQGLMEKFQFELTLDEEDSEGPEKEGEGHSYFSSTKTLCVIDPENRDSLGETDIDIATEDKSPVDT
Chain of Glucocorticoid receptor (Homo sapiens) (P04150 whole entry, looked up, the tested form may be a part): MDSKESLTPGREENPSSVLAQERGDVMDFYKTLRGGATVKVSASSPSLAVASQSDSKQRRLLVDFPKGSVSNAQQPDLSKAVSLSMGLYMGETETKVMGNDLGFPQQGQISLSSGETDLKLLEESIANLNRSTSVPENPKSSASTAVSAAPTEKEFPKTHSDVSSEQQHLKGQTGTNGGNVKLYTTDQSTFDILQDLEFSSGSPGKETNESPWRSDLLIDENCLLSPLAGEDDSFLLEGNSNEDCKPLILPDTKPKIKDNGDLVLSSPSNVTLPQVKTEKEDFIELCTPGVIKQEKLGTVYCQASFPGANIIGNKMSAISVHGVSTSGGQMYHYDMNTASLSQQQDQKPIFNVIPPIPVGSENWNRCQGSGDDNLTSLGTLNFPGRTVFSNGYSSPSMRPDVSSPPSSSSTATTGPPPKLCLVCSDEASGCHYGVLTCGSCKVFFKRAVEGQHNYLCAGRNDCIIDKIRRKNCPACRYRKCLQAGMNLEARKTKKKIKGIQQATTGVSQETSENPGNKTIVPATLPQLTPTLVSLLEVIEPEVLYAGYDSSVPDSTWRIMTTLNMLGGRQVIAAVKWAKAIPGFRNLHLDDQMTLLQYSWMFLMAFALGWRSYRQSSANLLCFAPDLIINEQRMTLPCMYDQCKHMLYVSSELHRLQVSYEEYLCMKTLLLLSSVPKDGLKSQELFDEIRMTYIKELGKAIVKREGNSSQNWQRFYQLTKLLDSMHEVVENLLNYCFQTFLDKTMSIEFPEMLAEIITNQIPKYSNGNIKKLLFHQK
Chain of Cytochrome P450 1A2 (Homo sapiens) (P05177 whole entry, looked up): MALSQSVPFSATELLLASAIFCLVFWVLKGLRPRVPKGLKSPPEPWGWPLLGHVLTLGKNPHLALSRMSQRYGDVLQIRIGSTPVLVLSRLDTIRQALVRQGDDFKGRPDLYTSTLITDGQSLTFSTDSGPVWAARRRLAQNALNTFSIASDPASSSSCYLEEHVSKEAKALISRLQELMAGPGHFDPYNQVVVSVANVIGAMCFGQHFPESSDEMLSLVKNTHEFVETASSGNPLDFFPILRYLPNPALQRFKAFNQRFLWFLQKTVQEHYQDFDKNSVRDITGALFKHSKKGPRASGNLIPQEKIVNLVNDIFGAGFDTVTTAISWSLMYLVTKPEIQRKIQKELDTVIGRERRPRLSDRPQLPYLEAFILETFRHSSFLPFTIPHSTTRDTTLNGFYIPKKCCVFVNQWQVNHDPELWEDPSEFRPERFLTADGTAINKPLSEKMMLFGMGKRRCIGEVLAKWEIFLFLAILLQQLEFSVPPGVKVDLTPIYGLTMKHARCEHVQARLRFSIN
Chain of Luciferin 4-monooxygenase (Photinus pyralis) (P08659 whole entry, looked up): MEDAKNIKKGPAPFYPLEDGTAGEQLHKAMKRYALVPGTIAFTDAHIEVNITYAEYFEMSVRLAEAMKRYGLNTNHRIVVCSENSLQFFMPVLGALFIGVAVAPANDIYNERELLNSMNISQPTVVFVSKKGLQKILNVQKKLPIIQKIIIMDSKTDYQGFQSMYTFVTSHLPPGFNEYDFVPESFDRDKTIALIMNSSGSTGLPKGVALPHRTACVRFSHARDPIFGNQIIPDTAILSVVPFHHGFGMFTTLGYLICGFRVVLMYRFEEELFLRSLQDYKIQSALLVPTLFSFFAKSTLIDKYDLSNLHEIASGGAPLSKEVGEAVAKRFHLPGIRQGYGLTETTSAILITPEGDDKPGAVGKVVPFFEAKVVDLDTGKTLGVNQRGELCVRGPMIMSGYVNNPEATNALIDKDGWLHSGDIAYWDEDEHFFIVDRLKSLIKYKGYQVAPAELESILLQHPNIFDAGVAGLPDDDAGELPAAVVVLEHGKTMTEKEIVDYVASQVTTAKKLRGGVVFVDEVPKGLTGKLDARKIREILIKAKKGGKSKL
Chain of Ubiquitin carboxyl-terminal hydrolase 1 (Homo sapiens) (O94782 whole entry, looked up): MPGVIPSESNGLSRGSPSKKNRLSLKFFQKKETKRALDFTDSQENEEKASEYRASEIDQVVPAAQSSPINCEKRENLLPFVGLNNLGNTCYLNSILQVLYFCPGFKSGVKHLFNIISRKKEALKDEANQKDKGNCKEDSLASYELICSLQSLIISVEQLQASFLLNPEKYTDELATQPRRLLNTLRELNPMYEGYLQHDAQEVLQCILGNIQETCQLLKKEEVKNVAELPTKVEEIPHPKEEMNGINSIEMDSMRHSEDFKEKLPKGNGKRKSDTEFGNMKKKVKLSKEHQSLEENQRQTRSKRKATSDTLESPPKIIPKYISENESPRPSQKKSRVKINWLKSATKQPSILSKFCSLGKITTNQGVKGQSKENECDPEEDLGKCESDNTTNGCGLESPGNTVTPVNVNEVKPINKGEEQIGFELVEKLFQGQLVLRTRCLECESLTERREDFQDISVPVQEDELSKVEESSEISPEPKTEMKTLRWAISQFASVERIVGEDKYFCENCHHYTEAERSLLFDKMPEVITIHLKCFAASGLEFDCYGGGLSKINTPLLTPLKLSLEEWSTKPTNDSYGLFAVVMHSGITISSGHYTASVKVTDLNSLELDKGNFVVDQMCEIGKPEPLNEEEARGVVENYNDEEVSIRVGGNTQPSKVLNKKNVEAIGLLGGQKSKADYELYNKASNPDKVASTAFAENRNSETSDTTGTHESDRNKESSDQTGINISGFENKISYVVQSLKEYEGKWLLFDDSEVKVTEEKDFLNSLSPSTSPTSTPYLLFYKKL
Chain of ATP-dependent 6-phosphofructokinase (Trypanosoma brucei brucei) (O15648 whole entry, looked up): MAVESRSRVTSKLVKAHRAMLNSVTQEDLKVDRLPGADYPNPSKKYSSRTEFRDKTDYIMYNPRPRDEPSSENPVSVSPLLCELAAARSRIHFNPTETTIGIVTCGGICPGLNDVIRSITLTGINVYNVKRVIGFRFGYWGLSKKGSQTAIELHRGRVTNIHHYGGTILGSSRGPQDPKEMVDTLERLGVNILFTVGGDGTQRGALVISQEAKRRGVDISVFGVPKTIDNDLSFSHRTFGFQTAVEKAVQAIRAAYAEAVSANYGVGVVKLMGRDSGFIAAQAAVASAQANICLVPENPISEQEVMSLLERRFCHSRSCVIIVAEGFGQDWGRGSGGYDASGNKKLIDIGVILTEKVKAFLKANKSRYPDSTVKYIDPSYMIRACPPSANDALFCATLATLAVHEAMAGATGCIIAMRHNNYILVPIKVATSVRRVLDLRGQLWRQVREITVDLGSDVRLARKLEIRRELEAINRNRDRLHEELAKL

CN(C)CCOC(c1ccccc1)c1ccccc1 (tested in a mixture with another compound)
inactive: activity change, negative = inhibition [1] 27.4% [at 17.2 µM] and 19.6% [at 17.2 µM] | activity, negative = inhibition [3] 7.8% [at 17.2 µM] and 0.334% [at 17.2 µM] | Potency [4] | Potency [5] | activity change, negative = inhibition ([6]; at 25.7 µM (top of the series)) -3.15%
active: activity change, negative = inhibition [2] -93.6% [at 17.2 µM]
-4.36%: max response [6, 16]
-0.682%: max response [6, 15]

CN[C@@H](CC(C)C)C(=O)N[C@@H]1C(=O)N[C@H](CC(N)=O)C(=O)N[C@@H]2C(=O)N[C@H]3C(=O)N[C@H](C(=O)N[C@H](C(=O)O)c4cc(O)cc(O)c4-c4cc3ccc4O)[C@H](O)c3ccc(c(Cl)c3)Oc3cc2cc(c3O[C@H]2O[C@@H](CO)[C@@H](O)[C@@H](O)[C@@H]2O[C@@H]2C[C@](C)(N)[C@H](O)[C@H](C)O2)Oc2ccc(cc2Cl)[C@@H]1O
3.37%: max response [6, 16]
inactive: activity change, negative = inhibition [1] 4.27% [at 17.2 µM] | activity change, negative = inhibition [2] -5.38% [at 17.2 µM] | activity, negative = inhibition [3] 7.22% [at 17.2 µM] | Potency [7] > 20.6 µM | Potency [8] > 20.6 µM | Potency [4] | Potency [5] | activity change, negative = inhibition ([6]; at 25.7 µM (top of the series)) -2.11% | outcome [9] | outcome [10] | activity, negative = inhibition ([11]; at 28.7 µM (top of the series), parasite line A) 3.64% | activity, negative = inhibition ([11]; at 28.7 µM (top of the series), parasite line B) 4.98% | Potency (AS120) | Potency (CP238) | Potency (CP250) | Potency (CP262) | Potency (CP265) | Potency (FAB9)
5.45%: max response [6, 15]

C[C@@](N)(Cc1ccc(O)cc1)C(=O)O
15.7%: max response [6, 15]
inactive: activity change, negative = inhibition [1] -8.05% [at 38 µM] and -6.78% [at 38 µM] | Potency [12] | activity change, negative = inhibition [2] -13% [at 38 µM] and 8.58% [at 38 µM] | activity, negative = inhibition [3] 3.69% [at 38 µM] | Potency [7] > 46 µM | Potency [8] > 46 µM | Potency [4] | Potency [5] | outcome [13] | activity change, negative = inhibition ([6]; at 57.5 µM (top of the series)) 1.23% | Potency [14]
18.3%: max response [6, 16]

COc1ccc(C[C@@H]2c3cc(OC)c(OC)cc3CC[N@+]2(C)CCC(=O)OCCCCCOC(=O)CC[N@@+]2(C)CCc3cc(OC)c(OC)cc3[C@H]2Cc2ccc(OC)c(OC)c2)cc1OC
inactive: activity change, negative = inhibition [1] -6.73% [at 17.2 µM] | Potency [12] | activity change, negative = inhibition [2] -23.4% [at 17.2 µM] | activity, negative = inhibition [3] 10.6% [at 17.2 µM] | Potency [7] > 20.6 µM | Potency [8] > 20.6 µM | Potency [4] | Potency [5] | activity change, negative = inhibition ([6]; at 25.7 µM (top of the series)) -3.87% | outcome [9] | outcome [10] | activity, negative = inhibition ([11]; at 12.8 µM (top of the series), parasite line A) -5.94% | activity, negative = inhibition ([11]; at 12.8 µM (top of the series), parasite line B) 13.8% | Potency (AS120) | Potency (CP238) | Potency (CP250) | Potency (CP262) | Potency (CP265) | Potency (FAB9)
15.3%: max response [6, 15]
6.6%: max response [6, 16]

CN(C)Cc1ccccc1-c1nccc(NCc2cccs2)n1
9.23%: max response [6, 16]
active: Potency [12] 0.794 µM
4.85%: max response [6, 15]
inactive: activity change, negative = inhibition [1] 3.22% | activity change, negative = inhibition [2] -11.6% | activity, negative = inhibition [3] 0.159% | Potency [8] > 46 µM | Potency [4] | activity change, negative = inhibition ([6]; at 57.5 µM (top of the series)) 10.9% | Potency [14]
